Results reported in PubChem BioAssay (NCI).
The panel holds about 83,000 compounds, 20% with a hit somewhere; the sample as a whole holds those more often.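 In brief: 96-well plates, 48 h treatment, single concentration, percent growth endpoint.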 Active and inactive are the calls of the source.

System: HS 578T breast
Test: NCI-60 one-dose screen, 48 h (100 = growth as untreated, 0 = no growth, -100 = all killed)
Details: 10 µM unless noted
Protocol: Growth inhibition of the HS 578T human tumor cell line is measured as a screen for anti-cancer activity. Cells are grown in 96 well plates and exposed to the test compound for 48 hours. Compounds are tested at a single concentration, which is 10^-5 M for most compounds. The reported endpoint is percent growth (GI% or GIPRCNT), where numbers from 0 - 100% represent growth inhibition, and numbers from -100% - 0 represent cell death. For example, a value of 40 represents 60% growth inhibition. A value of 0 means no net growth occurred over the course of the experiment. A value of -40 indicates 40% of cells at the beginning of the experiment died by the end of the experiment. A value of -100 means all cells are dead at the end of the experiment.
NCI-60 Human Tumor Cell Lines Screen was performed using the standard one-dose NCI protocol, which is described in more detail at https://dtp.cancer.gov/discovery_development/nci-60/default.htm.
Compounds with GIPRCNT values below 10 were considered active. Activity score was based on GIPRCNT using the following formula: […]
Score is 0 for GIPRCNT values of 100 or above, 50 for GIPRCNT values of 0, and 100 for GIPRCNT values of -100.

For `COc1cc(C(=O)Nc2cc(O)c(CC=C(C)C)c(O)c2)cc2c1O[C@]1(C)CC[C@@H](O)C(C)(C)[C@H]1C2`, which growth is on record?
Its growth is 10.3% (inactive).

For `COc1cc(C2CC(c3ccc(Nc4nc(Nc5ccc(F)cc5)nc(Nc5ccc(Cl)cc5)n4)cc3)=NN2C(C)=O)cc(OC)c1OC` (stereo not given), which growth is on record?
The growth was 75.7% (inactive).

With `CCN(CC)c1ccc(Nc2ccc(CC(=O)c3ccccc3)cc2)cc1` as the compound, how does the growth read?
Its growth is 81.1% (inactive).

With `c1ccc([P+](CCCc2n(Cc3ccc4ccccc4c3)c3ccccc3[n+]2Cc2ccc3ccccc3c2)(c2ccccc2)c2ccccc2)cc1` as the compound, how does the growth read?
The growth was 68.6% (inactive).

`NS(=O)(=O)c1cnccc1-n1ccc(=O)c(S(N)(=O)=O)c1` was tested. Which growth did it give?
Its growth is 64% (inactive).

For `COc1cc(/C=C2\C=C(c3ccccc3)N(CCc3ccccc3)C2=O)cc(OC)c1OC`, which growth is on record?
Its growth is 23.2% (inactive).

With `O=C1C2=C(CCN(Cc3ccccc3)C2)N2CCN=C2N1Cc1ccc(C(F)(F)F)cc1` as the compound, how does the growth read?
Its growth is 36% (inactive).

With `Fc1ccc(Nc2ccc3cc(OCCCN4CCOCC4)ccc3n2)cc1F` as the compound, how does the growth read?
The growth was 40.6% (inactive).

`COc1cc(CNC(=O)/C=C/C=C/c2ccc3c(c2)OCO3)ccc1OCc1cn(-c2ccc(Cl)c(Cl)c2)nn1` was tested. Which growth did it give?
The growth was 7.23% (active).

With `Cc1ccc(/C(=N\N=C(N)N)c2ccccc2)cc1` as the compound, how does the growth read?
Its growth is 31.5% (inactive).

With `COC(=O)Nc1nc2ccc(C(=O)C3CC3)cc2[nH]1` as the compound, how does the growth read?
Its growth is -17.7% (active).

`CCCCNCC(=O)Nc1ccc(C(=O)OCC)cc1` was tested. Which growth did it give?
Its growth is 108% (inactive).

With `COc1ccc(C(=O)/C=C/c2cc3c(c(OC)c2)OCC(=O)N3)cc1` as the compound, how does the growth read?
Its growth is 42.3% (inactive).

Which growth does the source give for `CC(c1ccc(-n2cccn2)cc1)c1cnc(N2CCc3ccc(C(N)=O)cc3C2)s1` (stereo not given) here?
The growth was 100% (inactive).

How did the growth turn out when `COc1cc2c(=O)n(CCCn3ccnc3)c3c4cc5c(cc4ccc3c2cc1OC)OCO5` was run?
The growth was 32.4% (inactive).

Which growth does the source give for `Cc1nc(Nc2ccc(N)cc2)c2ccccc2n1` here?
Its growth is 104% (inactive).

How did the growth turn out when `CCn1c(Sc2nnc(NC(=O)CSC(=S)N3CCCCC3)s2)nc2c1c(=O)n(C)c(=O)n2C` was run?
Its growth is 91.4% (inactive).

`CCOC(=O)C(=CNc1ccccc1[N+](=O)[O-])C(=O)OCC` was tested. Which growth did it give?
Its growth is 98.6% (inactive).

`CNC(=O)NCC1OC(n2cnc3c(NC(=O)Nc4ccccc4)ncnc32)C2OC(C)(C)OC12` (stereo not given) was tested. Which growth did it give?
Its growth is 102% (inactive).

Which growth does the source give for `COc1ccc(-c2cc(-c3cc(OC)ccc3O)[nH]c(=O)c2C#N)cc1` here?
Its growth is 36.6% (inactive).

With `Cc1[nH]c(-c2nc3ccccc3[nH]2)c(C)c1C(=O)N1CCc2sccc2C1` as the compound, how does the growth read?
Its growth is 87.7% (inactive).

Which growth does the source give for `NS(=O)(=O)Oc1ccc(NC(=O)C23CC4CC(CC(C4)C2)C3)cc1Cl` here?
Its growth is 95.5% (inactive).

`O=C(/C=C/C12c3ccccc3C(c3ccccc31)C1C(=O)NC(=O)C12)c1ccc(Cl)cc1` (stereo not given) was tested. Which growth did it give?
Its growth is 11.6% (inactive).

For `COc1ccc(Oc2nc(Nc3ccc(N4CCOCC4)nc3)ncc2NC(=O)c2cc(OC)cc(OC)c2)cc1`, which growth is on record?
Its growth is 86.8% (inactive).

`CC12CC(C#N)CCC1O2` (stereo not given) was tested. Which growth did it give?
Its growth is 105% (inactive).

Which growth does the source give for `CCOC(=O)c1c(C)[nH]c(C(=O)CCC(=O)OC)c1C` here?
Its growth is 124% (inactive).

How did the growth turn out when `Cc1cc(-c2ccc(N(C)C)cc2)c2sc(=O)[nH]c2n1` was run?
Its growth is 48.1% (inactive).

`CCOC(=O)c1c(C)nc2c(c1N)/C(=C/c1cc(OC)c(OC)c(OC)c1)C(=O)N2c1ccc(OC)cc1` was tested. Which growth did it give?
The growth was 95.1% (inactive).

With `Nc1c(C(=O)Nc2ccccc2)sc2nc3c(cc12)CCCCCC3` as the compound, how does the growth read?
The growth was 22.8% (inactive).

`O=[N+]([O-])c1ccccc1C(O)Cc1ccc2ccccc2n1` (stereo not given) was tested. Which growth did it give?
The growth was 98.9% (inactive).

Which growth does the source give for `Cc1ccc(S(=O)(=O)NN/C(N)=N\S(=O)(=O)c2cc(C)c(Cl)cc2SCc2ccccc2)cc1` here?
Its growth is 70.5% (inactive).

With `C=C(C=O)[C@@H]1CC=C(C=O)CC1` as the compound, how does the growth read?
Its growth is 6.33% (active).

`N#Cc1c(-c2ccc(C(F)(F)F)cc2)cc(N2CC(O)C2)n2c1nc1ccccc12` was tested. Which growth did it give?
Its growth is 17.8% (inactive).

`NC(N)=N/N=C/c1ccc(Br)cc1` was tested. Which growth did it give?
The growth was 67.5% (inactive).

How did the growth turn out when `CC(=O)c1cc2c(o1)C(=O)c1ccccc1C2=O` was run?
The growth was -23.7% (active).

With `CSc1nc(N)c(CNC(C)c2ccccc2)c(=O)n1C` (stereo not given) as the compound, how does the growth read?
Its growth is 99.6% (inactive).

How did the growth turn out when `CCOC(=O)N1CCc2c(sc3c2C(=O)N[C@H](c2ccc(OC)cc2)N3)C1` was run?
Its growth is 98.7% (inactive).

How did the growth turn out when `N#Cc1cnn2c(-c3ccc(Cl)cc3)nc(NCCc3ccccc3)nc12` was run?
Its growth is 99.6% (inactive).

How did the growth turn out when `COc1ccc(/C=C2\COc3ccc(O)cc3C2=O)cc1OC` was run?
The growth was 80.4% (inactive).

`CCCCCCN(CCCCCC)CC(O)c1cccc2ccc(Cl)cc12` (stereo not given) was tested. Which growth did it give?
The growth was 61.2% (inactive).
